The structures appear in SMILES notation. A number with no mark means an inactive call.

The test system of the assay is Ditylenchus dipsaci. The experiment in a line: proportion of mobile D. dipsaci (mixed stage) relative to DMSO control (fraction of DMSO control); higher = more viable, less nematicidal, active = 0.86 or less; extreme values may be limits of the assay. The settings on record: 60 µM; 5 days; temperature: 20 °C. The gist of the method:
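The worms, D. dipsaci raised on pea plants in Gamborg B-5 agar, were recovered through a filter funnel into water. Each well of a 96-well plate then held about 20 of them in distilled water plus pinned compound at 60 µM final (0.6% v/v DMSO), and the sealed plates were shaken at 200 rpm at 20 °C for 5 days. Following addition of 2 µL 1 M NaOH, mobile worms were counted by microscopy, and mobility was expressed against DMSO controls as the average of two biological replicates.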
In the case of `Cc1ccc(C(=O)Nc2ccccc2-c2nc(-c3ccncc3)no2)cc1C`, the “proportion of mobile D. dipsaci” value was 1. In the case of `COc1ccc(CCC(=O)Nc2ccc(-c3noc(-c4ccccc4C)n3)cc2)cc1` it was 1; in that of `Fc1ccc(CSc2nnc(-c3ccccn3)o2)cc1`, 1; in that of `Clc1ccc(-c2noc(-c3ccncc3)n2)cc1`, 1. In the case of `Cc1cc(C)cc(OCc2nc(-c3ccccc3Cl)no2)c1` it was 1. In the case of `COc1ccccc1-c1nnc(SCC(=O)OCc2ccccc2)o1` it was 1; in that of `Cc1cc(Cl)ccc1OCc1nc(-c2ccc(F)cc2)no1`, 1; in that of `CCc1cccc(CC)c1NC(=O)CSc1nnc(-c2ccccc2OC)o1`, 1. On to `O=C(CSc1nnc(-c2ccccc2Cl)o1)Nc1nccs1`, for which the “proportion of mobile D. dipsaci” value is 1. In the case of `N#Cc1ccc(OCc2nc(-c3ccc(Br)o3)no2)cc1` it was 1. As to `COc1ccc(-c2noc(CSc3ccc(C)cc3)n2)cc1`, the “proportion of mobile D. dipsaci” value was 1. For the molecule `CCOC(=O)c1c(NC(=O)CSc2nnc(-c3ccc(Cl)cc3)o2)sc(C)c1C`, the “proportion of mobile D. dipsaci” value is 1.

In the case of `Ic1ccc(-c2nc(-c3cccnc3)no2)cc1`, the “proportion of mobile D. dipsaci” value is 1. In the case of `CCOc1ccccc1-c1nnc(SCC(=O)c2ccccc2)o1` it was 1; in that of `Cc1cc(C)c(NC(=O)CSc2nnc(-c3ccc(Br)cc3)o2)c(C)c1`, 1; in that of `COc1ccc(CC(=O)Nc2ccc(-c3noc(COc4cccc(C)c4C)n3)cc2)cc1`, 1. On to `Cc1cc(OCc2nc(-c3cccnc3)no2)ccc1Cl`, for which the “proportion of mobile D. dipsaci” value is 1. Regarding `Cc1ccc(OCc2nc(-c3ccccc3)no2)c(Br)c1`, the “proportion of mobile D. dipsaci” value is 1. For the molecule `CCCCc1ccc(-c2nc(-c3cccnc3)no2)cc1`, the “proportion of mobile D. dipsaci” value is 1. For `CCn1c(SCc2nc(-c3ccccc3)no2)nc2ccccc21`, the “proportion of mobile D. dipsaci” value was 1. In the case of `CSc1ccccc1-c1nc(-c2cccnc2)no1` it was 1; in that of `Cc1ccc(-c2noc(COc3ccc(Cl)c(C)c3)n2)cc1`, 1. For `CCN(CC)C(=O)CSc1nnc(-c2ccc(Cl)cc2Cl)o1` the value was 1; for `O=C(CSc1nnc(-c2ccc(Cl)cc2)o1)Nc1ccc(F)cc1`, 1. In the case of `Cc1ccc(-c2noc(COc3ccc(Cl)cc3C)n2)cc1`, the “proportion of mobile D. dipsaci” value is 1.

`COc1ccc(NC(=O)CSc2nnc(-c3ccc(Br)cc3)o2)cc1`: the “proportion of mobile D. dipsaci” value was 1. For `CCOc1nc(-c2ccc(C)cc2)ccc1-c1noc(CC)n1` the value was 1.

On to `Cc1cc(OCc2nc(-c3ccccc3)no2)ccc1Cl`, for which the “proportion of mobile D. dipsaci” value was 1. For `Fc1ccc(-c2nc(-c3ccc(Cl)cc3)no2)cc1` the value was 1; for `Brc1ccc(CSc2nnc(-c3cccnc3)o2)cc1`, 1. For `O=C(Nc1ccccc1-c1nc(-c2cccnc2)no1)c1cccc(Cl)c1`, the “proportion of mobile D. dipsaci” value was 1. Consider `COc1ccccc1-c1noc(-c2ccccc2C)n1`, for which the “proportion of mobile D. dipsaci” value was 1.

In the case of `COc1ccccc1OCc1nc(-c2ccc(Br)cc2)no1`, the “proportion of mobile D. dipsaci” value was 1.

On to `Clc1ccc(OCc2ccccc2)c(-c2nc(-c3cccnc3)no2)c1`, for which the “proportion of mobile D. dipsaci” value was 0.917. As for `Cc1ccc(CSc2nnc(-c3ccncc3)o2)cc1`, the “proportion of mobile D. dipsaci” value was 0.75 (active). For `Cc1ccccc1-c1noc(-c2ccccc2OCC(N)=O)n1` the value was 1.

As for `FC(F)(F)c1cccc(-c2noc(-c3cccs3)n2)c1`, the “proportion of mobile D. dipsaci” value was 1.

With `COc1ccccc1-c1noc(-c2ccccc2)n1`, the “proportion of mobile D. dipsaci” value was 1.

For the origin of these results see the supplement of paper PMC11219838.
